CHX counter: counter-screen hit for Shiga toxin inhibitors, cycloheximide; cell reporter, cycloheximide protein synthesis inhibition counterscreen; max response, %; 12% of 300,000 active; in the data active means max response mostly above about 13%, no sharp cut-off; inactive means mostly below about 14%; further: read at 38.3 µM for the half of the compounds with a filed dose; 0% is about no effect
Pf growth 96h: P. falciparum growth inhibition at 96 hour, primary screen for plastid delayed-death inhibitors; AID 504834; Potency, µM (highest dose often 28.7 µM), for the others: at the top dose activity change, negative = inhibition, hits mostly inhibitors; 6.9% of 320,000 active; P. falciparum luciferase reporter growth, 96 h; further: potency means the concentration at half of the fitted maximal effect; on the % scale 0 is the no-effect control and ±100 the full control effect
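Two-generation exposure (96 h) targets delayed-death phenotype. Reporter parasites carrying integrated firefly luciferase, in red cells at 2% hematocrit and 0.05% parasitemia final, kept at 37 C, 5% CO2; luminescence loss indicates inhibition.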
Pf growth 48h: P. falciparum growth inhibition at 48 hours (one generation) | P. falciparum luciferase growth in erythrocytes, 48 h | Potency, µM (top dose mostly 28.7 µM), inactives show at the top dose activity change, negative = inhibition, most hits filed as inhibitors | 5.9% of 310,000 active; further: potency means the concentration at half of the fitted maximal effect; on the % scale 0 is the no-effect control and ±100 the full control effect
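A one-generation exposure of luciferase-tagged malaria parasites in RPMI 1640/Albumax erythrocyte culture, 37 C and 5% CO2. Inhibition is inferred from decreased luminescence after adding detection reagent.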
Shiga toxin inh: blocks Shiga toxin action in Vero cells | 9.2% of 290,000 active | Vero cells, Shiga toxin protein synthesis inhibition reporter | inhibition, % at 38.7 µM | AID 2315; in the data active means inhibition mostly above about 28%, no sharp cut-off; inactive means mostly below about 43%; further: 0% is about no effect
HCV inh: inhibitors of hepatitis C virus infection; Huh7.5.1 HCVcc-Cre infection, luciferase reporter, 44 h; Potency, µM (highest dose often 41.8 µM), inactives show at the highest dose activity change, negative = inhibition, actives largely listed as inhibitors; 3.4% of 340,000 active; AID 651820; further: potency means the concentration at half of the fitted maximal effect; on the % scale 0 is the no-effect control and ±100 the full control effect
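Seed cells (1,000/well) for 4 h; treat with compound and infect with HCVcc-Cre, moi about 0.5. Incubate 44 h, then detect luciferase activity.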
HCMV antiviral: blocks human cytomegalovirus replication; HFF cells, HCMV-luciferase reporter, 72 h; hits give low values; activity change, negative = inhibition, % at 57.5 µM; 4.5% of 410,000 active; AID 1259415; in the data active means activity change below about -60%; inconclusive means no clear call, values can overlap the other calls; inactive means above about -39%; further: on the % scale 0 is the no-effect control and ±100 the full control effect
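Inhibition of viral replication was scored as loss of reporter luminescence in HFFs infected with HCMV-luciferase (MOI 1 PFU/cell) for 72 h; compounds tested at 2 doses, normalized to buffer and Salinomycin controls.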
Numbers without * were called inactive; [ ] = remark or other dose. An excerpt weighted towards active compounds, which were near 21% of everything screened. Unless noted, the call rests on the fitted dose curve; in most records, active means well fitted inhibition curve with a large enough effect; inconclusive means small, poorly fitted or top-dose-only effect, or another doubt; inactive means no such curve, though single readings can be large or run the other way.

What do the screens show for `O=C(Nc1cccc(Cl)c1)c1ccc(S(=O)(=O)NCC2CCCO2)cc1` (stereo not given)?
CHX counter: -0.6; Pf growth 96h: 24.3%; Pf growth 48h: 7.8%; Shiga toxin inh: 5.9; HCV inh: inconclusive; HCMV antiviral: inconclusive

What do the screens show for `COc1ccc(NC(=O)CCNS(=O)(=O)c2ccc(C)c(C)c2)cc1OC`?
CHX counter: -7.6; Pf growth 96h: -18.1%; Pf growth 48h: -19.1%; Shiga toxin inh: -3.6; HCV inh: 3.3%; HCMV antiviral: 11.6

How did c1ccc(NC2=Nc3cccc4cccc2c34)cc1 do in these assays?
CHX counter: 21.5*; Pf growth 96h: 104.0%; Pf growth 48h: -3.6%; Shiga toxin inh: 6.2; HCV inh: -17.9%; HCMV antiviral: 4.7

What do the screens show for `Cc1ccc(/C=N/NC(=O)Cn2nnc(N)n2)o1`?
CHX counter: -2.0; Pf growth 96h: 18.6%; Pf growth 48h: -3.7%; Shiga toxin inh: -10.9; HCV inh: 16.2%; HCMV antiviral: 14.8

How did CC(CNC(=O)c1ccc(OC2CCN(Cc3ccccn3)CC2)cc1)Oc1cccnc1 (stereo not given) do in these assays?
CHX counter: -1.8; Pf growth 96h: -9.2%; Pf growth 48h: -18.1%; Shiga toxin inh: 15.4; HCV inh: 11.2%; HCMV antiviral: -19.3

What do the screens show for `CCN1C[C@@H]2[C@@H]3C(=O)N(Cc4ccccc4)C(=O)[C@@H]3[C@](C)(C1=O)N2C(=O)c1ccc(C(F)(F)F)cc1`?
HCV inh: 11.5%; HCMV antiviral: -7.8

How did CCOC1=C2[C@H](c3ccccc3)N(S(=O)(=O)c3ccc(C)cc3)C(C(C)(C)C)[C@H]2C(C#N)(C#N)C(C#N)(C#N)C1 (stereo not given in full) do in these assays?
HCMV antiviral: -100.3*

What do the screens show for `COc1cccc(NC(=O)CSC2=NN3CCCC(=O)N=C3S2)c1`?
CHX counter: -0.8; Pf growth 96h: 3.0%; Pf growth 48h: -10.3%; Shiga toxin inh: 25.5; HCV inh: 5.9%; HCMV antiviral: 15.2

How did COc1ccccc1NC(=O)N1CCCC(c2nc3c(nnn3Cc3ccc(C)cc3)c(=O)[nH]2)C1 (stereo not given) do in these assays?
CHX counter: -3.4; Pf growth 96h: -6.1%; Pf growth 48h: 9.28µM*; Shiga toxin inh: -9.8; HCV inh: -18.3%; HCMV antiviral: -15.7

What do the screens show for `Cc1ccc(NC(=O)C2=NNC(=O)CC2)cc1F`?
CHX counter: 34.9*; Pf growth 96h: 53.7%; Pf growth 48h: 94.8%; Shiga toxin inh: 59.9*; HCV inh: 14.1%; HCMV antiviral: 100.0

How did CC1(C)CC(=O)C=C(NC2CCCCCCC2)C1 do in these assays?
CHX counter: -3.3; Pf growth 96h: 3.7µM*; Pf growth 48h: inconclusive; Shiga toxin inh: -2.6; HCV inh: 18.9%; HCMV antiviral: -23.0

How did O=C(c1cc2ccccc2o1)N1CCCCCC1 do in these assays?
CHX counter: 45.5*; Pf growth 96h: 17.1%[5.75 µM]; Pf growth 48h: 38.9%; Shiga toxin inh: 61.9*; HCV inh: 4.8%; HCMV antiviral: 65.4

How did COCCNC(=O)c1ccccc1NC(=O)c1nsc2ccccc12 do in these assays?
HCMV antiviral: 30.6

How did CC12CN3CC(c4ccccc4)(CN(C1)C3c1ccc(O)cc1)C2=O (stereo not given) do in these assays?
HCMV antiviral: -9.3

What do the screens show for `COc1ccccc1C1=CC(=O)CC(C)(C)C1=O`?
Pf growth 96h: 81.5%; Pf growth 48h: 7.5%; HCV inh: 16.7%; HCMV antiviral: 17.8

How did COc1ccc2c(c1)NC(=O)CC(c1ccccc1)=N2 do in these assays?
CHX counter: 37.6*; Pf growth 96h: 106.7%; Shiga toxin inh: 66.4*; HCV inh: inconclusive; HCMV antiviral: -23.2

What do the screens show for `Clc1ccc(Cl)c(Cl)c1`?
HCMV antiviral: -11.6

Results for Cc1ccc(NC(=O)/C=C/c2ccc(S(=O)(=O)N3CCOCC3)cc2)cc1S(=O)(=O)N(C)C ?
HCV inh: inconclusive; HCMV antiviral: -74.4*

Results for O=C(COC(=O)c1cc([N+](=O)[O-])ccc1N1CCCC1)Nc1ccccc1OC(F)F ?
Pf growth 96h: inconclusive; Pf growth 48h: -20.3%; HCV inh: 12.6µM*; HCMV antiviral: -8.8

Results for CN(C)c1ccc(-c2noc(C3CCN(S(=O)(=O)c4ccc(C(=O)O)cc4)CC3)n2)cc1 ?
HCV inh: 13.0%; HCMV antiviral: -31.5

What do the screens show for `Cc1cc(NC(=O)CSc2nc3cc(Cl)ccc3o2)no1`?
CHX counter: -3.5; Pf growth 96h: 56.1%; Pf growth 48h: 8.28µM*; Shiga toxin inh: -7.3; HCV inh: -20.4%; HCMV antiviral: -39.2

What do the screens show for `Cc1ccc(OCCSc2ncnc3nc[nH]c23)cc1`?
CHX counter: 60.8*; Pf growth 48h: 124.2%; Shiga toxin inh: 75.9; HCV inh: inconclusive; HCMV antiviral: 110.0

Results for Cc1cc(C)cc(SCc2noc(C(=O)NCCCN3CCOCC3)c2C(=O)NCCCN2CCOCC2)c1 ?
CHX counter: -2.3; Pf growth 96h: inconclusive; Pf growth 48h: 9.28µM*; Shiga toxin inh: -6.7; HCV inh: 1µM*; HCMV antiviral: -29.4

How did O=C(O)COc1ccc(/C=C/c2ccc3cccc([N+](=O)[O-])c3n2)cc1 do in these assays?
CHX counter: -1.5; Pf growth 96h: -15.6%; Pf growth 48h: 27.5%; Shiga toxin inh: 12.7; HCV inh: 35.6%; HCMV antiviral: -29.6

How did NC(=O)C1CCN(CCC(=O)Nc2ccc3c(c2)CCC3)CC1 do in these assays?
CHX counter: 1.0; Pf growth 96h: 25.9%; Pf growth 48h: 20.7%; Shiga toxin inh: -3.2; HCV inh: -1.0%; HCMV antiviral: -4.1

How did CC(C)(C)OC(=O)[C@H]1[C@H](c2ccc([N+](=O)[O-])cc2)C2(C(=O)c3ccccc3C2=O)C2c3ccccc3C=NN21 (stereo not given in full) do in these assays?
CHX counter: 12.0*; Pf growth 96h: 1.85µM*; Pf growth 48h: 13.1µM*; Shiga toxin inh: 41.5; HCV inh: inconclusive; HCMV antiviral: -34.7

Results for CCCCC(=O)Nc1cccc(-c2cn3ccccc3n2)c1 ?
CHX counter: 29.3*; Pf growth 96h: 65.1%; Pf growth 48h: 41.0%; Shiga toxin inh: 108.3; HCV inh: -11.4%; HCMV antiviral: 21.2

What do the screens show for `O=C1CCC(C(=O)Nc2cc(C(F)(F)F)ccc2-n2cncn2)=NN1`?
CHX counter: -2.0; Pf growth 96h: inconclusive; Pf growth 48h: inconclusive; Shiga toxin inh: 16.9; HCV inh: 18.3%; HCMV antiviral: -12.4

How did O=C(O)c1ccc(N=C2c3ccccc3-c3ccccc32)cc1 do in these assays?
HCV inh: -9.3%; HCMV antiviral: 1.2

Source: PubChem
